# The source made the active and inactive calls. Unless noted, how the calls were made is not given here.
# Columns and labels:
# [1] = tested on: Wnt5a (protein binding on small-molecule microarray); assay: small molecules binding Wnt5a protein – biophysical, small-molecule microarray, 635/667 nm fluorescence, primary screen (AID 1142); conditions: 635 nm fluorescence, higher = more signal;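 further: fluorescence read at 667 nm with signal to noise per printed feature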
# [2] = ATP-based viability of Huh7 replicon cells – cell-based, CellTiter-Glo luminescence, basal, 48 h, cytotoxicity control for HCV replication inhibitor project, primary screen (AID 1143); conditions: higher = more signal, called active from +8 up or from −8 down;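 further: Huh7 hepatoma cells carrying a hepatitis C replication reporter with no stimulus; test concentration not given here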
# [3] = Pseudomonas biofilm growth suppression – PAO1 strain, BacTiter-Glo luminescence, LB-PBS, primary screen (AID 1144); conditions: P. aeruginosa PAO1 biofilm, 12 h, higher = more signal
# [4] = basal CRE-LacZ reporter activity in PC12 – cell-based, unstimulated, primary screen (AID 1145); conditions: no forskolin, luminescence, 4.5 h, higher = more signal, called active from +8 up or from −8 down
# [5] = forskolin-driven CRE-LacZ activity in PC12 – cell-based, CRE-LacZ reporter, forskolin-stimulated, primary screen (AID 1146); conditions: luminescence, 4.5 h, higher = more signal, called active from +8 up or from −8 down;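 further: PC12 cells with 6xCRE LacZ reporter stimulated by forskolin 10 µM; beta-galactosidase reporter signal reflecting CREB driven transcription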
# [6] = biological target: Streptavidin (Streptomyces avidinii) (UniProt P22629); assay: compounds binding control protein streptavidin – biophysical, small-molecule microarray, 635/667 nm fluorescence, artefact control for SMM compound annotation, primary screen (AID 1147); conditions: higher = more signal;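 further: signal reflects streptavidin binding to arrayed compounds as a control protein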
# Sequence of Streptavidin (Streptomyces avidinii) (P22629 whole entry, looked up): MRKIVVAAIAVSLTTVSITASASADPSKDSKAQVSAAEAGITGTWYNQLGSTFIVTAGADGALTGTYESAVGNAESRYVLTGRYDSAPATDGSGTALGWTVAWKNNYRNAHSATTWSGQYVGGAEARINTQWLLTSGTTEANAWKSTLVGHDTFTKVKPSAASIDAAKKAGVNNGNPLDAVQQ
# [7] = probe aInhba binding on compound microarray – biochemical, small-molecule microarray, 635/667 nm fluorescence, primary screen (AID 1148); conditions: higher = more signal;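 further: score merges 667nm spot fluorescence with signal-to-noise for antibody binding to printed compounds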
# Torsin-1A (Homo sapiens) [8] = biological target: Torsin-1A (Homo sapiens) (UniProt O14656); assay: TOR1A wild-type binding on microarray – cell lysate, small-molecule microarray, lysate, 635/667 nm, primary screen (AID 1149); conditions: COS7 hTOR1A-WT lysate, 635 nm fluorescence, higher = more signal
# Sequence of Torsin-1A (Homo sapiens) (O14656 whole entry, looked up): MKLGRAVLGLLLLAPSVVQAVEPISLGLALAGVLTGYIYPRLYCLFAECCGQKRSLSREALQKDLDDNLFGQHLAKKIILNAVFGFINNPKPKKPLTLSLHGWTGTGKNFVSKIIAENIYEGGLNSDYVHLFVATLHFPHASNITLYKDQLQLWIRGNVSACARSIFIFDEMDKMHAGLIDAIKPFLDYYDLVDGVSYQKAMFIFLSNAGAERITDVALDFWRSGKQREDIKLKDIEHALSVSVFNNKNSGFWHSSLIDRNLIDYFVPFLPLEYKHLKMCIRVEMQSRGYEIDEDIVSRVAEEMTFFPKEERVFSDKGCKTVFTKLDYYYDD
# Torsin-1A (Homo sapiens) [9] = biological target: Torsin-1A (Homo sapiens) (UniProt O14656); assay: torsin A mutant lysate binding on microarrays – cell lysate, small-molecule microarray, COS7 lysate, 635/667 nm fluorescence, primary screen (AID 1150); conditions: COS7 hTOR1A mutant lysate, 635 nm fluorescence, higher = more signal;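 further: score pools 667 nm emission and signal to noise measuring lysate protein binding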
# [10] = tested on: Sonic hedgehog protein (Shh); assay: Sonic hedgehog microarray binding compounds – biochemical, small-molecule microarray, 635/667 nm fluorescence, primary screen (AID 1151); conditions: 635 nm fluorescence, higher = more signal;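 further: Shh protein binding to compounds spotted on small-molecule microarray slides; score combines spot fluorescence intensity with signal-to-noise across triplicate slides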
SMILES,composite z-score [1],z-score [2],z-score [3],z-score [4],z-score [5],composite z-score [6],composite z-score [7],composite z-score (Torsin-1A (Homo sapiens) [8]),composite z-score (Torsin-1A (Homo sapiens) [9]),composite z-score [10]
COc1ccc([Si](C)(C)[C@H]2[C@H](CCO)O[C@@]3(C(=O)N(Cc4ccccc4)c4ccc(N5C(=O)c6ccccc6Oc6ccccc65)cc43)[C@@H]2C)cc1,0.147,-6.59 (inactive),-0.0823 (inactive),0.324 (inactive),-0.328 (inactive),-0.069,-0.128,-0.218,0.102,0.534
[N-]=[N+]=Nc1ccccc1C[C@]1(C(=O)O)N=C(c2ccc(OCCCO)cc2)O[C@H]1c1ccccc1,0.0269,-0.218 (inactive),-0.54 (inactive),2.53 (inactive),-0.522 (inactive),0.261,0.189,1.05,1.45,-0.536
CCCNC(=O)[C@@]1(Sc2ccc(C)cc2)CC(=O)N(C(C)C)[C@@H]1c1ccc(CO)cc1I,-0.272,-1.07 (inactive),0.767 (inactive),-0.412 (inactive),0.892 (inactive),-1,-0.186,0.0671,0.157,-0.42
C=C(COC)C(=O)CC[C@H](OC(=O)c1cccnc1)c1ccc(CO)o1,0.196,-0.319 (inactive),0.312 (inactive),0.522 (inactive),0.756 (inactive),-0.184,0.13,2.19,-0.0291,1.41
CCOC(=O)C=Cc1ccccc1O,0.0265,-4.76 (inactive),-0.203 (inactive),-0.471 (inactive),-0.586 (inactive),0.486,0.0051,0.399,0.146,0.158
CN1C(=O)C2C=CC(C(O)c3cc(C(F)(F)F)cc(C(F)(F)F)c3)N(Nc3ccccc3)C2C1=O (stereo not given),-0.253,-0.73 (inactive),0.329 (inactive),0.626 (inactive),-0.0455 (inactive),0.0416,-0.128,-1.74,1.13,-0.145
COC(=O)[C@@]1(Cc2ccc(OC)cc2)[C@H]2c3cc(C(=O)N4CCCC4)n(Cc4ccc(OC(F)(F)F)cc4)c3C[C@H]2CN1C(=O)c1ccccc1,0.622,-3.34 (inactive),0.488 (inactive),-0.565 (inactive),-0.239 (inactive),1.73,0.0925,-1.04,-0.89,-1.05
COc1ccc(C(=O)Nc2cccc(CN3C(=O)[C@]4(O[C@H](CCn5cc([C@H](O)c6ccccc6)nn5)[C@@H]([Si](C)(C)c5ccc(OC)cc5)[C@@H]4C)c4ccccc43)c2)cc1,0.194,-7.81 (inactive),-0.568 (inactive),-0.36 (inactive),-0.413 (inactive),0.192,-0.183,0.0107,0.205,1.69
O=C1C2C=CC(C(O)c3ccco3)N(Nc3ccccc3)C2C(=O)N1c1ccccc1 (stereo not given),-0.476,0.876 (inactive),-0.497 (inactive),0.0467 (inactive),0.621 (inactive),-0.511,-0.0963,-1.16,0.746,-0.998
C=C(/C(=C/C[C@@H](OC(C)=O)c1ccc(CO)o1)c1cc(C(=O)OC)ccc1OC)C(C)C,0.201,-0.143 (inactive),-0.0434 (inactive),0.247 (inactive),2.78 (inactive),-0.446,0.148,0.431,0.549,1.07
NCCCCCNC(=O)[C@@H]1C[C@@H]2C(=O)N3CCC[C@H]3C(=O)N2[C@@H]1c1ccc(O)cc1,0.446,-0.406 (inactive),-0.113 (inactive),0.143 (inactive),-0.707 (inactive),1.11,0.0706,0.778,1.1,0.468
CN1C(=O)C2C(C1=O)C1C=C(CCCO)C2C(c2cccs2)N1Cc1cc2c(cc1Br)OCO2 (stereo not given),0.418,-1.8 (inactive),0.482 (inactive),-0.374 (inactive),-0.101 (inactive),2.27,0.233,1.5,1.95,0.162
COCCOC(=O)N1C(=O)[C@@]2(c3cc(C#CCNC(N)=O)ccc31)[C@H](c1ccc(O)cc1)N1[C@H](c3ccccc3)[C@H](c3ccccc3)OC(=O)[C@H]1[C@@H]2C(=O)N1CCN(c2ncccn2)CC1,0.0474,0.259 (inactive),-0.648 (inactive),-0.589 (inactive),-0.249 (inactive),0.374,-0.0898,0.652,0.747,0.905
COC(=O)C1=CC(CCCO)=CC(c2ccc(CN3CCCC3)cc2)N(Cc2cc3c(cc2Br)OCO3)C=C1C(=O)OC (stereo not given),0.804,-0.0928 (inactive),-0.44 (inactive),0.0118 (inactive),-0.602 (inactive),1.98,0.36,0.0851,2.59,-0.249
CN(C)C(=O)[C@]1(CCS(=O)(=O)c2ccccc2)N=C(c2ccc(OCCCO)cc2)O[C@@H]1c1ccccc1,0.995,-2.87 (inactive),-1.52 (inactive),1.42 (inactive),1.1 (inactive),1.22,0.204,0.957,0.831,-0.707
COCCOC(=O)N1C(=O)[C@@]2(c3ccccc31)[C@H](c1ccc(OCCO)cc1)N1[C@H](c3ccccc3)[C@H](c3ccccc3)OC(=O)[C@H]1[C@@H]2C(=O)N1CCCCCCC1,2.44,-2.59 (inactive),-0.302 (inactive),-0.329 (inactive),3.39 (inactive),4.09,2.11,3.76,3.68,2.29
[N-]=[N+]=NCc1ccccc1C[C@@]1(C(=O)N2CCCCC2)N=C(c2ccc(OCCCO)cc2)O[C@@H]1c1ccccc1CN=[N+]=[N-],0.599,-4.29 (inactive),0.87 (inactive),-0.114 (inactive),0.872 (inactive),0.721,0.153,0.362,-0.0699,-0.306
CO[C@H]1O[C@H](CO)[C@@H](OC(=O)Nc2cccc(F)c2)[C@H](OC(=O)Nc2ccccc2-c2ccccc2)[C@H]1OC(=O)Nc1ccccc1-c1ccccc1,0.828,-5.99 (inactive),0.0177 (inactive),0.951 (inactive),-0.986 (inactive),0.379,0.208,0.937,0.663,1.23

# Reference: PubChem BioAssay
